Screening data deposited in PubChem BioAssay by National Center for Advancing Translational Sciences (NCATS).
Sampled rows, rich in hits. Any-hit rate of the full collection: about 19%.
HT1080NT lethal: kills 2HG-producing HT-1080-NT fibrosarcoma cells; HT-1080-NT fibrosarcoma viability, CellTiter-Glo ATP luminescence, 48 h; Potency, µM (highest dose often 46.1 µM), usual class: cytotoxic; 360,000 compounds, 1.6% hits;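 also: NT is the 2HG producing partner of a matched IDH1 knockdown line; nearly all actives have a fitted effect of over 55% in size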
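Toxicity toward the 2HG-producing NT line was scored as %Activity, normalised to DMSO and no-cell wells, from CellTiter-Glo luminescence after 48 hours' treatment.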
TDP1 cell CPT: growth inhibition of DT40 Tdp1-/-;hTDP1 cells with camptothecin (screen for TDP1 inhibitors) | chicken DT40 Tdp1-/-;hTDP1 cells + 20 nM CPT, ATP luminescence, 48 h | Potency, µM (highest dose often 46.2 µM), most hits filed as inhibitors | 420,000 compounds, 12% hits | AID 686979; also: nearly all actives have a fitted effect of over 55% in size
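Cell growth measured by CellTiter-Glo luminescence after a minimum 48 h, 37 C compound exposure with 20 nM CPT in Tdp1-knockout DT40 cells stably expressing hTDP1, seeded 400/well; qHTS titration format.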
HT1080 IDH1KD tx: kills HT-1080 cells with IDH1 knockdown | HT-1080 IDH1 knockdown viability, ATP luminescence, 48 h | Potency, µM (doses to about 46.1 µM), hits mostly cytotoxic | 360,000 compounds, 2% hits | AID 686971
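After a 2 h attachment period, IDH1KD HT-1080 cells took pin-transferred compound for 48 h at 37 °C; ATP-based luminescence after 10 min room-temperature reagent incubation reported viability.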
TDP1 cell noCPT: qHTS for Inhibitors of human tyrosyl-DNA phosphodiesterase 1 (TDP1): qHTS in cells in absence of CPT; DT40 Tdp1-/- hTDP1 cells, no CPT, ATP luminescence, 48 h; Potency, µM (top dose mostly 46.2 µM), usual class: inhibitors; 420,000 compounds, 15% hits; also: nearly all actives have a fitted effect of over 55% in size
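A cellular qHTS used chicken DT40 cells lacking endogenous Tdp1 but carrying stably transfected human TDP1. Compounds were applied without camptothecin, and cell growth kinetics were judged by ATP-dependent luminescence after ≥48 hr.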
IL1B secr inh: inflammasome signaling inhibition, IL-1 beta readout; 360,000 compounds, 4.7% hits; AID 743279; activity change, % at 57.5 µM; THP-1 LPS/ATP IL-1B secretion, AlphaLISA, 16 h; hits give low values; in the data active = activity change below about -50%; inconclusive = mostly about -30% to -49%
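Secreted IL-1B measured by AlphaLISA bead assay after 16 h compound exposure of THP-1 cells; compounds (final up to 57.5 uM) added 1 h before LPS (250 ng/mL) and ATP (1.25 mM) stimulation; lower signal means less secretion.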
A number is an active result; – = inactive; ? = inconclusive; · = no result shown; [ ] = dose if it differs, or a comment. Unless noted, calls follow the shape of the dose curve; as a rule, active = well fitted curve in the direction sought with a large enough effect; inconclusive = small, poorly fitted or top-dose-only effect, or another doubt; inactive = no such curve, though single readings can be large; an effect the other way counts as inactive or inconclusive.

SMILES | HT1080NT lethal | TDP1 cell CPT | HT1080 IDH1KD tx | TDP1 cell noCPT | IL1B secr inh
O=S(=O)(Cc1ccccc1Cl)NCCc1ccc(F)cc1 | – | – | – | – | –
COc1cc(C)nc(N2CCCC(C(=O)Nc3cccc(Cl)c3Cl)C2)n1 (stereo unspecified) | – | – | – | ? | –
O=S(c1ccc2ccccc2c1)c1cnns1 (stereo unspecified) | ? | 1.03µM | ? | 2.59µM | -111.0
CCOc1ccc(-c2nnc(SCC(=O)c3ccc(F)cc3)n2-c2ccccc2)cc1 | · | 13µM | · | ? | ·
CCOC(=O)c1ccc(Nc2cc(C)nc(-c3ccccc3O)n2)cc1 | – | ? | – | 29µM | ?
O=C(CSc1ccccc1F)NC(=O)c1ccccc1Br | – | – | – | – | –
COc1ccc(S(=O)(=O)N(C(=O)c2ccncc2)c2ccc3oc(C)c(C(C)=O)c3c2)cc1 | · | 3.7µM | · | 2.3µM | ·
OC(Br)C(O)C(O)N1CCCc2ccccc21 (stereo unspecified) | · | – | · | – | ·
C=CC(C)N1C(=O)S/C(=C\c2ccc(N3CCOCC3)cc2C)C1=O (stereo unspecified) | – | 21µM | – | 13µM | -77
Cc1cc(Nc2ccccc2)nc(-c2ccccc2O)n1 | ? | 16µM | –[9.24 µM] | ? | –
O=C(C1CCCCC1)N(CCN1CCN(c2ccccc2CO)CC1)c1ccccn1 | · | ? | · | 10.3µM | ·
COc1cccc(CN(C)C(=O)Cc2c[nH]c3ccccc23)c1OC | – | ? | – | 16µM | –
CCCC(c1nnnn1Cc1ccco1)N1CCC(C(N)=O)CC1 (stereo unspecified) | – | – | – | – | –
CCOc1cc(N2CCOCC2)c(OCC)cc1NC(=O)c1ccc2ccccc2n1 | – | ? | – | ? | –
Cc1oc(-c2ccc(C(=O)NCc3ccc(F)cc3)cc2)nc1CS(=O)c1ccccc1 (stereo unspecified) | · | ? | · | 21µM | ·
CNc1nc(Nc2ccc(C(C)=O)cc2)nc(OC(C(F)(F)F)C(F)(F)F)n1 | – | ? | – | 23µM | -58
CCCn1c(SCc2nc(-c3cc(OC)ccc3OC)no2)nnc1-c1ccc(Cl)cc1 | · | 13µM | · | 15µM | ·
COc1ccc(CCN(C)C(=O)c2cc(S(=O)(=O)N3CCCCCC3)ccc2OC)cc1OC | – | ? | – | ? | –
CCSc1ncc(Cl)c(C(=O)Nc2nc3ccc(S(C)(=O)=O)cc3s2)n1 | · | – | · | – | ·
Nc1[nH]c(C(=O)c2ccccc2)c(-c2ccc(Br)cc2)c1C(=O)NCCc1c[nH]c2ccccc12 | – | ? | – | 18.4µM | ?
Cc1cc(C(=O)CSc2nnc(-c3ccccc3)o2)c(C)n1CC1COc2ccccc2O1 (stereo unspecified) | ? | ? | ? | ? | –
COc1ccc(CCNC(=O)c2cc3c(-c4ccccc4F)nn(C)c3s2)c(OC)c1 | · | 6.51µM | · | 5.8µM | ·
O=C(OCC(=O)N(CCc1ccccc1)Cc1ccccc1)c1cccc(S(=O)(=O)N2CCOCC2)c1 | – | ? | – | 7.3µM | –
CC(=O)c1sc(NC(=O)CCCOc2ccc(Cl)cc2)nc1C | – | – | – | – | –
COCCNc1nc(-c2cc3ccccc3o2)cs1 | – | – | – | – | -53.1
SMILES | HT1080NT lethal | TDP1 cell CPT | HT1080 IDH1KD tx | TDP1 cell noCPT | IL1B secr inh
CCc1cc(=O)oc2c(C)c3c(cc12)CN(CCc1ccccc1OC)CO3 | · | – | · | 20.6µM | ·
Cc1ccc(S(=O)(=O)N2CCN(C(=O)COC(=O)c3ccc(Cl)c(S(N)(=O)=O)c3)CC2)c(C)c1 | – | – | – | – | –
COc1ccccc1-c1cccc([C@@H]2C[C@H]3[C@H](CON3C)CN2C(=O)CCc2ccccc2)c1 | – | 18.4µM | – | ? | –
CCN(CC)CCn1c(NC(=O)c2ccc(C)cc2)nc2ccccc21 | ? | – | – | ? | –
CCOc1cc(OCC)cc(C(=O)N2CCC[C@@H]2C(=O)N2CCC[C@H]2C(=O)NCc2ccncc2)c1 | – | – | – | – | –
COc1ccc(CN2CCN(C(=O)c3ccc(S(=O)(=O)N4CCCCCC4)cc3)CC2)cc1F | – | 20.6µM | – | 20.6µM | –
COc1ccc2cnn(-c3ccc(OC(F)(F)Cl)cc3)c(=O)c2c1OC | ? | – | – | – | –
CS(=O)(=O)N1CCCC(C(=O)Nc2ccccc2)C1 (stereo unspecified) | – | – | – | – | –
CC(O)(c1ccc(F)c(F)c1)c1nc(-c2ccc3ccccc3c2)cs1 (stereo unspecified) | ? | 18µM | ? | ? | –
O=C(CSc1nc(C2CC2)nc2c1cnn2-c1ccccc1)Nc1c[nH]c(=O)[nH]c1=O | – | – | – | ? | –
Cc1noc(C)c1C(=O)OCC(=O)NCc1ccccc1 | – | – | – | – | –
O=C(CCn1c(=O)sc2ccccc21)NC1CCCCC1 | – | – | – | – | –
COc1ccccc1NC(=O)c1sc2nc3c(c(C(F)(F)F)c2c1N)CN(C(C)=O)CC3 | · | ? | · | – | ·
CC(=O)c1cccc(NC(=O)c2ccc(N(C)S(C)(=O)=O)cc2)c1 | – | – | – | – | –
O=C(Nc1ccn(C2CC(OC(=O)c3ccccc3)C(CO)O2)c(=O)n1)c1ccccc1 (stereo unspecified) | – | – | – | – | –
C[C@H](CO)N1C[C@H](C)[C@H](CN(C)S(=O)(=O)c2cn(C)cn2)Oc2ccc(NC(=O)Nc3ccc(C(F)(F)F)cc3)cc2CC1=O | 5.2µM | ? | 23µM | 13µM | –
C[C@H](CO)N1C[C@H](C)[C@@H](CN(C)C(=O)Nc2cccc(F)c2)Oc2ncc(Br)cc2C1=O | – | – | – | – | –
CCN(c1ccccc1)S(=O)(=O)c1cccc(C(=O)N(C)CC(=O)Nc2ccc(F)c(F)c2F)c1 | –[9.24 µM] | 15µM | – | 18µM | ?
Cn1cc(-c2coc3c(C(=O)NCc4cccs4)cccc23)cn1 | – | ? | – | ? | –
NC(=O)CC1C(=O)N(c2ccccc2)C(=S)N1NC(=O)c1ccccc1 (stereo unspecified) | – | – | – | – | –
O=C(NCc1ccc(F)cc1)c1ccc(CS(=O)(=O)c2ccc(Cl)cc2)o1 | · | ? | · | 16µM | ·
COc1cc(OC)c(NC(=O)CN2C(=O)CCn3nc(-c4cccn4C)cc32)cc1Cl | · | – | · | – | ·
COc1ccccc1NC(=O)CNC(=O)CC12CC3CC(CC(C3)C1)C2 | ? | 1.6µM | ? | – | –
CC(C)Sc1nc(-c2ccccc2)cc(=O)[nH]1 | – | – | – | – | –
